Results on 68 compounds are retold here after PMC4552634, “A New Set of Chemical Starting Points with Plasmodium falciparum Transmission-Blocking Potential for Antimalarial Drug Discovery” (PLoS ONE, 2015).

In general, % Inhibition refers to the relative decrease from the control value, in per cent.

The test system of the assay is P. falciparum stage V gametocytes. More on the design: BacTiter-Glo ATP luminescence viability of purified stage V gametocytes in 384-well plates, per cent inhibition versus DMSO. As to conditions: 48 h, 5 µM, inhibitor.

Like-named read-outs stand apart in the source and are kept apart here. About 3,200 (25%) of roughly 13,000 compounds showed an effect of 50% or more. This is one part of the list.

On to `CCOC(=O)c1ccc(NCc2ccccn2)cc1` [TCMDC-123821], for which the “% Inhibition” value was -4.555%.

For `O=C(Nc1cccc(CN2CCN(Cc3cccc(O)c3)CC2)c1)c1cc2ccccc2s1` [TCMDC-134623], the “% Inhibition” value was -8.756%.

With `Cc1cc(CN2CC[C@H](NC(=O)c3ccc(Cl)c(Cl)c3)C2)ccc1OCCN1CCNCC1` [TCMDC-140280], the “% Inhibition” value was 58.57%.

As to `O=C(/C=C/c1cccc2c1OCO2)Nc1ccnc2ccncc12` [TCMDC-139845], the “% Inhibition” value came out at -12.08%.

In the case of `O=C(N1CCN(c2ccnc3cc4c(cc23)N(Cc2ccccc2)CC4)CC1)C(F)(F)F` [TCMDC-140138], the “% Inhibition” value is reported as 5.48%.

In the case of `CC(Oc1cccc(Cl)c1)C(=O)N1CCc2ccccc21` (stereo not drawn) [TCMDC-123685], the “% Inhibition” value is -22.19%.

On to `COc1cc(CNC2Cc3ccccc3C2)ccc1Oc1ccc2nc[nH]c2c1` [TCMDC-133481], for which the “% Inhibition” value is recorded as -19.03%.

Consider `N#Cc1cccc(NC(=O)c2cccc(S(=O)(=O)NC3CCN(CC4CCCCC4)C3)c2)c1` (centres unmarked) [TCMDC-132508], for which the “% Inhibition” value is on record as 83.68%.

For `Cc1ccc(S(=O)(=O)N(CCCNCc2cccc(O)c2)c2ccccc2)cc1` [TCMDC-138022], the “% Inhibition” value was 66.9%.

On to `Cc1ccc(O)c(-c2cc(C(=O)Nc3ccc(S(=O)(=O)N4CCCCC4)cc3)[nH]n2)c1` [TCMDC-124309], for which the “% Inhibition” value is listed as -24.12%.

`Cc1[nH]c(C)c(-c2ccc(OCc3ccc(OC(F)(F)F)cc3)nc2)c(=O)c1Br` [TCMDC-135254]: the “% Inhibition” value is 45.17%.

Take `COc1ccc2nccc([C@@H](O)CN3CCC(NCCOc4cc(C(F)(F)F)ccc4F)CC3)c2c1` [TCMDC-140658]: the “% Inhibition” value came out at 14.45%.

`O=C(Nc1ccccc1C(F)(F)F)NC1CCC(CN2CCC(c3c[nH]c4ccccc34)CC2)CC1` (centres unmarked) [TCMDC-140177]: the “% Inhibition” value (% Inhibition) is recorded as -23.5%.

Take `O=C(CSc1cccc[n+]1[O-])c1ccc(Cc2ncc(C(F)(F)F)cc2Cl)s1` [TCMDC-125823]: the “% Inhibition” value is on record as 10.92%.

For `Cc1ccc(NC(=O)c2ccc(NCCCN(C)Cc3ccccc3)c([N+](=O)[O-])c2)cc1F` [TCMDC-125686], the “% Inhibition” value is 12.99%.

Take `c1cc(CN2CCN(CCN3CCOCC3)CC2)cc(-c2ccc(-c3nc4ccccc4[nH]3)cc2)c1` [TCMDC-133939]: the “% Inhibition” value was -22.81%.

Regarding `CN(C(=O)c1ccccc1)C1c2cc(C#N)ccc2OC(C)(C)C1O` (stereo not drawn) [TCMDC-131573], the “% Inhibition” value is given as -17.79%.

As for `c1ccc(-c2nc(Nc3ccncc3)sc2-c2ccccc2)cc1` [TCMDC-139027], the “% Inhibition” value came out at -36.52%.

With `CCC1(C)CC(CCNCc2ccccc2O)(c2ccccc2OC)CCO1` (stereo not drawn) [TCMDC-125080], the “% Inhibition” value is 19.87%.

On to `O=C(NCC1CCN(Cc2ccc3c(c2)OCCO3)C1)c1cc(-c2cccc(C(F)(F)F)c2)cs1.O=C(O)C(F)(F)F` (centres unmarked) [TCMDC-134458], for which the “% Inhibition” value is listed as 1.256%.

With `COc1cc(NC2=C(c3ccccc3)C(=O)c3ccccc32)ccn1` [TCMDC-135283], the “% Inhibition” value is 73.83%.

On to `COc1cc2nc(Cl)nc(Nc3ccncc3)c2cc1OC` [TCMDC-123606], for which the “% Inhibition” value is given as 31.62%.

Regarding `O=C(Nc1ccc(Cl)cc1)Nc1ccc(-c2ccc(-c3nc4ccccc4[nH]3)cc2)cc1` [TCMDC-133181], the “% Inhibition” value is reported as -19.19%.

Take `COc1ccc(CN2CCN(CC(=O)Nc3cc(Cl)ccc3-n3cncn3)CC2)cc1F` [TCMDC-125242]: the “% Inhibition” value is 66.84%.

For the compound `O=C(Nc1ccc(F)cc1F)NC1CCN(c2ccnc3cc(Cl)ccc23)C1` (centres unmarked) [TCMDC-133658], the “% Inhibition” value is listed as -14.22%.

For the compound `COc1ccc2c(c1)CCCC2C(C)NCC(O)c1cccc(C(F)(F)F)c1` (stereo not drawn) [TCMDC-131535], the “% Inhibition” value turned out to be -11.59%.

Turning to `CC1(C)N=C(N)N=C(N)N1OCCc1ccccc1` [TCMDC-131597], the “% Inhibition” value came out at -4.135%.

As to `CCCCc1ccc2[nH]cc(C3=CCN(C)CC3)c2c1Br` [TCMDC-138963], the “% Inhibition” value is reported as 18.47%.

For the compound `N#Cc1ccc2c(c1)CCN(CCC1CCC(NC(=O)/C=C/c3cnc4ccccc4c3)CC1)CC2` (centres unmarked) [TCMDC-139662], the “% Inhibition” value is recorded as -42.99%.

For `COc1ccc2nc(-c3cc(-c4ccc(NC(=O)C(C)C)cc4)cnc3N)[nH]c2c1` [TCMDC-135322], the “% Inhibition” value is given as 10.64%.

As to `COc1ccccc1-n1c(SCC(=O)c2ccc3c(c2)CC(=O)N3C)nnc1-c1cccs1` [TCMDC-124819], the “% Inhibition” value is 56.33%.

Turning to `O=C(Nc1ccccc1)c1cccc(Nc2nccc(Nc3ccc(Oc4ccccc4)cc3)n2)c1` [TCMDC-138561], the “% Inhibition” value was determined as 74.26%.

Turning to `O=C(NC1CCCc2ccccc21)[C@@H]1CCCN1C(=O)c1ccc(O)c(-c2cccc([N+](=O)[O-])c2)c1` (stereo partly drawn) [TCMDC-140798], the “% Inhibition” value is on record as 18.58%.

In the case of `O=C(c1ccc(Cl)cc1)N1CCCC(C(=O)N(Cc2nnc(-c3ccccc3Cl)o2)C2CC2)C1` (centres unmarked) [TCMDC-125331], the “% Inhibition” value is -2.423%.

In the case of `NC1=NC2(CCCCC2)N(OCCCCCCN2C(=O)c3ccccc3C2=O)C(N)=N1` [TCMDC-140537], the “% Inhibition” value was 2.277%.

As for `COc1ccc(C[C@H](N)C(=O)N[C@H]2[C@@H](O)[C@H](n3cnc4c(N(C)C)ncnc43)O[C@@H]2CO)cc1` [TCMDC-123927], under “% Inhibition”, the “% Inhibition” value worked out at 96.23%.

In the case of `COc1ccc(C[C@H](N)C(=O)N[C@H]2[C@@H](O)[C@H](n3cnc4c(N(C)C)ncnc43)O[C@@H]2CO)cc1` [TCMDC-123493], where the note is “% Inhibition”, the “% Inhibition” value is on record as 123.8%.

In the case of `COc1cc2nc(NCC3CCN(c4nc(N)c5cc(OC)c(OC)cc5n4)CC3)nc(N)c2cc1OC` [TCMDC-138723], the “% Inhibition” value is 112.2%.

For the compound `CCOC(=O)C1=C(C)N=c2sc(=Cc3cc(Cl)ccc3O)c(=O)n2C1c1ccc2c(c1)OCO2` (centres unmarked) [TCMDC-124113], the “% Inhibition” value was found to be 66.04%.

Consider `Cc1cc(=O)c2cc(-c3ccc(OC(F)(F)F)cc3)ccc2[nH]1` [TCMDC-137042], for which the “% Inhibition” value is given as 32.81%.

Regarding `CCCc1cc(Cc2cnc(N)nc2N)c2cccnc2c1OC` [TCMDC-138034], the “% Inhibition” value is recorded as 13.25%.

In the case of `Fc1cccc(COc2ccc(-n3ccc4c(NCCCn5ccnc5)ncnc43)cc2Cl)n1` [TCMDC-135092], the “% Inhibition” value is on record as -5.729%.

Consider `COc1c(C2CCN(CCCCNC(=O)c3ccc(NC(=O)c4ccc(C#N)cc4)cc3)CC2)ccc2c1CCCC2` [TCMDC-138664], for which the “% Inhibition” value came out at 116.8%.

`COCCNC(=O)C(CNC(=O)c1ccc2c(c1)OCO2)NC(=O)c1ccc(-c2ccccc2)cc1` (centres unmarked) [TCMDC-140308]: the “% Inhibition” value came to -7.15%.

For the compound `CCCCCN1CCCN(Cc2cccc(NC(=O)c3cc4ccccc4s3)c2)CC1` [TCMDC-141872], the “% Inhibition” value was determined as 97.12%.

On to `CC(C)C[C@H](NC(=O)[C@H](Cc1ccccc1)N(C[C@H](Cc1ccccc1)NC(=O)OC(C)(C)C)C(=O)C(F)(F)F)C(=O)NC1CCN(Cc2ccccc2)CC1` [TCMDC-132059], for which the “% Inhibition” value is -19.61%.

For the compound `CN1CCN(c2ccnc3ccc(NC(=O)N(C)c4ccc(Cl)c(Cl)c4)cc23)CC1` [TCMDC-139453], the “% Inhibition” value is on record as 8.724%.

For `CC(C)(C)COC(=O)c1ccc(NC(=O)N[C@@H](Cc2ccc(O)cc2)C(=O)NC2CCN(Cc3ccc(O)cc3)C2)cc1` (some centres unmarked) [TCMDC-135356], the “% Inhibition” value amounted to -84.6%.

On to `O=C(c1cc(C(=O)NCc2ccc(Cl)cc2)c(=O)n(Cc2ccc(Cl)cc2)c1)c1cc(F)ccc1O` [TCMDC-125145], for which the “% Inhibition” value was -12.34%.

As to `Cn1nc(-c2ccc(S(=O)(=O)NC3CCC(CN4CCC(c5c[nH]c6ccccc56)CC4)CC3)s2)cc1C(F)(F)F` (centres unmarked) [TCMDC-140166], the “% Inhibition” value (% Inhibition) amounted to 62.77%.

`Cn1nc(-c2ccc(S(=O)(=O)NC3CCC(CN4CCC(c5c[nH]c6ccccc56)CC4)CC3)s2)cc1C(F)(F)F` (centres unmarked) [TCMDC-140174]: the “% Inhibition” value (% Inhibition) worked out at 96.23%.

Turning to `O=C(Nc1ccccc1C(F)(F)F)NC1CCC(CN2CCC(c3c[nH]c4ccccc34)CC2)CC1` (centres unmarked) [TCMDC-140197], where the note is “% Inhibition”, the “% Inhibition” value came to 5.962%.

With `COc1ccc2c(c1)S(=O)(=O)N=C(N1CCCC1c1ccc(Cl)c(Cl)c1)N2C` (centres unmarked) [TCMDC-134209], the “% Inhibition” value is 3.235%.

Take `O=c1ccc2ncc(Cl)c3c2n1CC3CN1CCC(NCc2cc3c(cn2)OCCO3)CC1` (stereo not drawn) [TCMDC-135967]: the “% Inhibition” value is 20.98%.

On to `CCN1CCC(N(CCCCCCc2ccc(C(F)(F)F)cc2)C(=O)Cn2c(CCc3cccc(F)c3F)cc(=O)c3ccccc32)CC1` [TCMDC-141339], for which the “% Inhibition” value amounted to 43.24%.

Take `CCOc1cc(C(=O)N[C@@H](Cc2ccccc2)[C@H](O)CNCc2cc(OC)cc(OC)c2)cc(N2CCCS2(=O)=O)c1` [TCMDC-134573]: the “% Inhibition” value stood at 6.074%.

For the compound `O=C(NCCCCCN1CCC(c2c[nH]c3ccccc23)CC1)Nc1ccc(I)c(Cl)c1` [TCMDC-139202], the “% Inhibition” value is recorded as -23.12%.

Consider `Cc1cc2c(cc1C(F)(F)F)N(C(=O)Nc1ccc(C(=O)NCCN3CCCC3)cc1)CC2` [TCMDC-139870], for which the “% Inhibition” value is reported as 3.174%.

For the compound `CCCCOC(=O)C1=C(C)NC2=C(C(=O)CCC2)C1c1ccc(OC)c(Br)c1` (stereo not drawn) [TCMDC-124210], the “% Inhibition” value is reported as -70.69%.

Take `C/C=C/COc1ccc(-c2c(C)[nH]c(C)c(Cl)c2=O)cc1` [TCMDC-134729]: the “% Inhibition” value is reported as 76.24%.

Regarding `Cc1cccc2[nH]c(-c3ccc(-c4ccc(NC(=O)C(C)CN(C)C)cc4)cc3)nc12` (centres unmarked) [TCMDC-137105], the “% Inhibition” value turned out to be -73.49%.

In the case of `COc1cccc(OC(C)(C)c2nc(N[C@@H](C)c3ccccc3)c3cn[nH]c3n2)c1` [TCMDC-136619], the “% Inhibition” value is 13.05%.

On to `CCCC(C)N(Cc1ccc(C(C)(C)C)cc1)C(=O)c1cccc(OC)c1` (stereo not drawn) [TCMDC-139783], for which the “% Inhibition” value is -10.58%.

In the case of `COC(=O)c1cccc(CNCc2cccc(-c3ccc(-c4nc5ccccc5[nH]4)cc3)c2)c1.O=C(O)C(F)(F)F` [TCMDC-132959], the “% Inhibition” value is -6.074%.

For the compound `COc1ccc2ncc(OC)c(CCN3CC[C@@H](NCc4ccc5c(n4)NC(=O)CS5)[C@H](O)C3)c2n1` [TCMDC-134668], the “% Inhibition” value is reported as 10.18%.

As to `CC(=O)N(C)c1ccc(C(=O)Nc2cccc(-c3cccc(-c4nc5c(C)cccc5[nH]4)c3)c2)cc1` [TCMDC-136850], the “% Inhibition” value is on record as -24.43%.

Consider `CCCCN(CCCC)C(=NC(=N)NCc1ccc(Cl)c(Cl)c1)NCCCCCCNC(=NC(=N)NCc1ccc(Cl)c(Cl)c1)N(CCCC)CCCC` [TCMDC-131821], for which the “% Inhibition” value is on record as 116.7%.

Turning to `Clc1ccc(CNCC2CCN(CC3CCCCC3)CC2)cc1Cl` [TCMDC-139467], the “% Inhibition” value came out at -4.599%.
